Assay results published in PubChem BioAssay.
Active and inactive are the calls of the source. Unless noted, how the calls were made is not given here.

How the values were obtained:
[1] = compound effects on lung adenocarcinoma cell viability – A549, calcein-AM fluorescence, 48 h, basal, profiling panel (AID 1162); details: higher = more signal; further: test concentration not given here
[2] = compound effects on differentiated 3T3-L1 adipocyte viability – cell-based, 3T3-L1 adipocytes, calcein-AM fluorescence, 48 h, basal, profiling panel (AID 1163); details: 3T3-L1 adipocytes viability, higher = more signal; further: test concentration not given here
[3] = compound effects on hepatocellular carcinoma cell viability – HepG2, calcein-AM fluorescence, 48 h, basal, profiling panel (AID 1164); details: higher = more signal; further: test concentration not given here
[4] = compound effects on multiple myeloma cell viability – MM1S, calcein-AM fluorescence, 48 h, basal, profiling panel (AID 1165); details: higher = more signal;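 further: viability of MM1S multiple myeloma cells under basal unstimulated conditions; test concentration not given here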
[5] = calcein-AM signal in unstimulated myeloma cells – cell-based, calcein-AM fluorescence, 48 h, PK04 Diversity Set, profiling panel (AID 1166); details: RPMI8226 myeloma viability, higher = more signal;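 further: cells grown under basal conditions without added stimulus; test concentration not given here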
[6] = JC-1 mitochondrial signal, unstimulated HepG2 cells – cell-based, JC-1 fluorescence, 24 h, 100 nL compound, profiling panel (AID 1167); details: HepG2 mitochondrial potential, higher = more signal; further: test concentration not given here
[7] = JC-1 mitochondrial signal, unstimulated adipocytes – cell-based, JC-1 fluorescence, 3T3-L1 adipocytes, 24 h, 100 nL compound, profiling panel (AID 1168); details: JC-1 mitochondrial fluorescence, higher = more signal, called active from +8 up or from −8 down; further: test concentration not given here
[8] = JC-1 mitochondrial signal, unstimulated myeloma cells – cell-based, JC-1 fluorescence, RPMI8226, 24 h, 100 nL compound, profiling panel (AID 1169); details: JC-1 mitochondrial potential fluorescence, higher = more signal; further: test concentration not given here
[9] = JC-1 mitochondrial signal, unstimulated MM1S myeloma – cell-based, JC-1 fluorescence, 24 h, 100 nL compound, profiling panel (AID 1170); details: MM1S mitochondrial potential, higher = more signal; further: test concentration not given here
[10] = resazurin metabolic signal in A549 cells – cell-based, resazurin fluorescence, 24 h, PK04 Diversity Set, profiling panel (AID 1171); details: A549 viability, higher = more signal, called active from +8 up or from −8 down; further: test concentration not given here
[11] = resazurin metabolic signal in HepG2 cells – cell-based, resazurin fluorescence, 24 h, PK04 Diversity Set, profiling panel (AID 1172); details: HepG2 viability, higher = more signal; further: test concentration not given here
[12] = budding yeast growth changes without added modifier – OD600, strain BY4716, 24 h, basal condition, primary screen (AID 1173); details: S. cerevisiae BY4716 growth, OD600, 24 h; higher = more signal, called active from +8 up or from −8 down
[13] = viability profiling in MM1S myeloma cells – cell-based, resazurin fluorescence, basal, 24 h, PK04 Diversity Set, profiling panel (AID 1174); details: higher = more signal, called active from +8 up or from −8 down; further: test concentration not given here
[14] = molecular target: Dihydroorotate dehydrogenase (quinone), mitochondrial (Plasmodium falciparum (isolate 3D7)) (UniProt Q08210); assay: inhibition of P. falciparum DHODH – biochemical, C-terminal His tag, absorbance 600 nm, primary screen (AID 1175); details: PfDHODH enzyme, DCIP absorbance 600 nm; higher = more signal, called active from +8 up or from −8 down;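 further: recombinant parasite enzyme with a five histidine tag at its C terminus; test concentration not given here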
Chain of Dihydroorotate dehydrogenase (quinone), mitochondrial (Plasmodium falciparum (isolate 3D7)) (Q08210 whole entry, looked up): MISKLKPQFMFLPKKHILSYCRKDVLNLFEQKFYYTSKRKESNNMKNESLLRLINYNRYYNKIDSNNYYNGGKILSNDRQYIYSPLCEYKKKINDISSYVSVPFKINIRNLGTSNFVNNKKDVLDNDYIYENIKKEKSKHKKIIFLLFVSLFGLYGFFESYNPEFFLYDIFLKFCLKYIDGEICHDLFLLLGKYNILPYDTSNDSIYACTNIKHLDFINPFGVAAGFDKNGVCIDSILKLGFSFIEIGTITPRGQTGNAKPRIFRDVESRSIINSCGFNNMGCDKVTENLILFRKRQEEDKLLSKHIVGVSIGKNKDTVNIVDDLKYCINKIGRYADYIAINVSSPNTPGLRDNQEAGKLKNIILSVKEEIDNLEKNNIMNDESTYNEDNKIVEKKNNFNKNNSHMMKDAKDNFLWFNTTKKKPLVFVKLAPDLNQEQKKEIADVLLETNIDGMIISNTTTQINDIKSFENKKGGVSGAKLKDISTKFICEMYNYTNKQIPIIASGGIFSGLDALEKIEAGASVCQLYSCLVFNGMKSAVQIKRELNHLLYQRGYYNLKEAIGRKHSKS

[15] = inhibition of PAO1 biofilm formation – strain PAO1, LB-PBS medium, absorbance 600 nm, primary screen (AID 1176); further: test concentration not given here; details: P. aeruginosa PAO1 growth/biofilm, A600, 12 h; higher = more signal
[16] = growth modulation of vineyard yeast isolate – strain RM11-1a, OD600, basal, 24 h, primary screen (AID 1177);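 further: cultures grown under basal conditions with no added stressor; test concentration not given here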; details: S. cerevisiae RM11-1a growth, OD600, 24 h; higher = more signal, called active from +8 up or from −8 down
[17] = growth of efflux-deficient E. coli DRC39 – strain DRC39, OD650, 24 h, E. coli filamentation inducers, primary screen (AID 1178);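 further: growth measured as culture turbidity by optical density at 650 nm; test concentration not given here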; details: E. coli DRC39 acrAB, higher = more signal, called active from +8 up or from −8 down
[18] = growth of efflux-deficient E. coli DRC39 – strain DRC39, OD650, 48 h, E. coli filamentation inducers, primary screen (AID 1179);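 further: screen aims at cell division blockers that make cells filament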; details: E. coli DRC39 delta-acrAB growth, higher = more signal, called active from +8 up or from −8 down
[19] = viability profiling in RPMI8226 myeloma cells – cell-based, resazurin fluorescence, basal, 24 h, PK04 Diversity Set, profiling panel (AID 1180); details: higher = more signal;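 further: RPMI8826 multiple myeloma cell line at 5000 cells per well; test concentration not given here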
[20] = molecular target: E3 ubiquitin-protein ligase XIAP (Homo sapiens) (UniProt P98170); assay: small molecules binding XIAP protein – biophysical, small-molecule microarray, fluorescence 635 nm, primary screen (AID 1181); details: higher = more signal;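 further: score merges 667 nm emission and signal to noise over triplicate slides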
Chain of E3 ubiquitin-protein ligase XIAP (Homo sapiens) (P98170 whole entry, looked up): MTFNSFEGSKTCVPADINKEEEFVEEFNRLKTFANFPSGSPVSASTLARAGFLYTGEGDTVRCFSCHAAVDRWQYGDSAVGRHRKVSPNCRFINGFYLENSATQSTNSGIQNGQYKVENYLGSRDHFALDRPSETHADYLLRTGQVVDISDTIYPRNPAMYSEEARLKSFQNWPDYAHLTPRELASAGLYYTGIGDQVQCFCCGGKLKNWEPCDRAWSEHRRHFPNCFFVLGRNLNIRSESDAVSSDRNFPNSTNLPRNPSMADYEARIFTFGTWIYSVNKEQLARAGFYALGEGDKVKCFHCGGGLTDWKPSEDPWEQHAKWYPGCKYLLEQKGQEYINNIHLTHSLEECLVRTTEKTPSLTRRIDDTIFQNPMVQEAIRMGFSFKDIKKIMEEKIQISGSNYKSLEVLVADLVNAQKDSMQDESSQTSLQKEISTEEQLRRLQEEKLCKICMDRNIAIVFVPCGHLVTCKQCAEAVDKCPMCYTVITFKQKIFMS

COC(=O)[C@@]1(Cc2ccc(F)cc2)[C@H]2c3cc(C(=O)N4CCCC4)n(Cc4ccc(C)c(F)c4F)c3C[C@H]2CN1C(=O)c1ccccc1
z-score [1]: -0.858 | z-score [2]: -0.82 | z-score [3]: 0.97 | z-score [4]: -3.35 | z-score [5]: -3.35 | z-score [6]: 1.01 | z-score [7]: -1.02 (inactive) | z-score [8]: -0.59 | z-score [9]: -1.38 | z-score [10]: -0.718 (inactive) | z-score [11]: -1.15 | z-score [12]: 0.289 (inactive) | z-score [13]: -1.42 (inactive) | composite z-score [14]: -1.23 (inactive) | z-score [15]: 1 (inactive) | z-score [16]: 0.22 (inactive) | z-score [17]: -0.107 (inactive) | z-score [18]: -0.11 (inactive) | z-score [19]: -0.588 | composite z-score [20]: -0.0483

CCCCN1CC=CC23O[C@@H]4/C=C\CCC(C)OC(=O)C4[C@H]2C(=O)N(CCCO)[C@@H]3C1=O (stereo not given in full)
z-score [1]: -0.615 | z-score [2]: 1.57 | z-score [3]: -0.241 | z-score [4]: 1.04 | z-score [5]: -0.386 | z-score [6]: -0.534 | z-score [7]: 0.276 (inactive) | z-score [8]: 0.635 | z-score [9]: 0.71 | z-score [10]: -0.523 (inactive) | z-score [11]: 0.0917 | z-score [12]: 1.04 (inactive) | z-score [13]: 0.0853 (inactive) | composite z-score [14]: -0.0558 (inactive) | z-score [15]: -0.112 (inactive) | z-score [16]: 0.487 (inactive) | z-score [17]: 0.0475 (inactive) | z-score [18]: -0.154 (inactive) | z-score [19]: 0.79 | composite z-score [20]: -0.267

C=C(C(=O)CC[C@H](OC(=O)c1ccccc1-c1ccccc1C(=O)O)c1cccc(OCCO)c1)C(C)C
z-score [1]: -0.613 | z-score [2]: 0.422 | z-score [3]: -0.502 | z-score [4]: -3.07 | z-score [5]: -1.52 | z-score [6]: -1.68 | z-score [7]: -0.156 (inactive) | z-score [8]: 0.248 | z-score [9]: 0.618 | z-score [10]: -0.701 (inactive) | z-score [11]: -0.862 | z-score [12]: -0.907 (inactive) | z-score [13]: -0.69 (inactive) | composite z-score [14]: -0.23 (inactive) | z-score [15]: 0.804 (inactive) | z-score [16]: -0.427 (inactive) | z-score [17]: -1.08 (inactive) | z-score [18]: -1.03 (inactive) | z-score [19]: -0.69 | composite z-score [20]: 0.0617

COc1cc2c(cc1O)C(C1CC1)N(C)CC2 (stereo not given)
z-score [1]: 0.368 | z-score [2]: 0.381 | z-score [3]: 0.575 | z-score [4]: 0.533 | z-score [5]: -0.393 | z-score [6]: 0.283 | z-score [7]: 0.883 (inactive) | z-score [8]: 0.0965 | z-score [9]: 1.87 | z-score [10]: -0.348 (inactive) | z-score [11]: 0.0514 | z-score [12]: -0.391 (inactive) | z-score [13]: 0.509 (inactive) | composite z-score [14]: -0.501 (inactive) | z-score [15]: -0.572 (inactive) | z-score [16]: -0.0321 (inactive) | z-score [17]: 0.115 (inactive) | z-score [18]: 0.0029 (inactive) | z-score [19]: -0.0158 | composite z-score [20]: 0.175

COCCOC(=O)N1C(=O)[C@@]2(c3cc(C#CCNC(N)=O)ccc31)[C@H](C(N)=O)[C@H]1C(=O)O[C@H](c3ccccc3)[C@H](c3ccccc3)N1[C@@H]2c1ccccc1OCCO
z-score [1]: 0.533 | z-score [2]: 0.0371 | z-score [3]: -0.362 | z-score [4]: -1.24 | z-score [5]: 0.458 | z-score [6]: -2.02 | z-score [7]: -0.278 (inactive) | z-score [8]: -0.159 | z-score [9]: 0.244 | z-score [10]: 0.291 (inactive) | z-score [11]: -0.281 | z-score [12]: 0.407 (inactive) | z-score [13]: -0.126 (inactive) | composite z-score [14]: -0.235 (inactive) | z-score [15]: 0.986 (inactive) | z-score [16]: 1.59 (inactive) | z-score [17]: -0.0653 (inactive) | z-score [18]: -0.0752 (inactive) | z-score [19]: -0.0771 | composite z-score [20]: -0.135

C=CC[C@]1(C(=O)N2CCCCC2)N=C(c2ccc(OCCCO)cc2)O[C@H]1c1ccccc1CN=[N+]=[N-]
z-score [1]: -0.416 | z-score [2]: 0.132 | z-score [3]: 0.61 | z-score [4]: -1.11 | z-score [5]: -1.15 | z-score [6]: 0.574 | z-score [7]: 0.32 (inactive) | z-score [8]: -1.31 | z-score [9]: -0.576 | z-score [10]: 0.482 (inactive) | z-score [11]: 0.948 | z-score [12]: -1.03 (inactive) | z-score [13]: -0.398 (inactive) | composite z-score [14]: -0.709 (inactive) | z-score [15]: -0.124 (inactive) | z-score [16]: 0.0349 (inactive) | z-score [17]: 0.552 (inactive) | z-score [18]: 1.11 (inactive) | z-score [19]: 0.128 | composite z-score [20]: 0.354
